# In publication PMC4081100, “A DNA-binding-site landscape and regulatory network analysis for NAC transcription factors in Arabidopsis thaliana”:
# Legend:
# Experiment in all cases: universal protein binding microarray (PBM); transcription factors of Arabidopsis thaliana; high values mean tight binding
# GST-ANAC092(1-176) = molecular target: T1, GST-ANAC092(1-176) (Arabidopsis thaliana, UniProt Q9FKA0 1-176); conditions: protein: recombinant; tags: GST; chain copies: 2; dsDNA, one strand shown
# T1 sequence: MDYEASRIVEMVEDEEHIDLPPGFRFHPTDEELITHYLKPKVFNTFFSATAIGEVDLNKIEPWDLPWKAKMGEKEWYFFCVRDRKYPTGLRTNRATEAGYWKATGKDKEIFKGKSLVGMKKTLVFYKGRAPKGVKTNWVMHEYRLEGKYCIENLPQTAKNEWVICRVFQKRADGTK
# Summary of the method: (§1)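 GST-tagged proteins (NAC-domain, full-length or DNA-binding-domain) were induced in cells, with zinc acetate supplied for zinc-finger proteins, then purified on glutathione–Sepharose 4B. Each was tested in duplicate at 200 to 500 nM final on custom all-10-mer Agilent 4 × 180K arrays rendered double-stranded by primer extension. The binding value is the normalised enrichment score (E-score) across gapped and ungapped 8-mers.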
# GST-NTL6(1-168) = GST-NTL6(1-168) (Arabidopsis thaliana, UniProt Q9SCK6 1-168); conditions: protein: recombinant; tags: GST; chain copies: 2; dsDNA, one strand shown
# Chain of GST-NTL6(1-168) (Q9SCK6 1-168): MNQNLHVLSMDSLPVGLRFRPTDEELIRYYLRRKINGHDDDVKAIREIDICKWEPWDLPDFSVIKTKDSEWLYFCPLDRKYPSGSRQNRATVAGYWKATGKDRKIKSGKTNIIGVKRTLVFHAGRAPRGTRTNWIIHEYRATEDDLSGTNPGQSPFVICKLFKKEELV
# Summary of the method: as §1
# GST-ANAC055(1-171) = molecular target: T2, GST-ANAC055(1-171) (Arabidopsis thaliana, UniProt Q9LDY8 1-171); conditions: protein: recombinant; tags: GST; chain copies: 2; dsDNA, one strand shown
# T2 sequence: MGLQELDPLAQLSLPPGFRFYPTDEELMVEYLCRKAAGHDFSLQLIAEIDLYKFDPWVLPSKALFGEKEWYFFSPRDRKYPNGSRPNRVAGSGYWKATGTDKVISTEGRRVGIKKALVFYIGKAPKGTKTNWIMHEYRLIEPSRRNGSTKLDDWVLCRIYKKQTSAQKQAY
# Summary of the method: as §1
# GST-ATAF1 NAC domain = molecular target: T3, GST-ATAF1 NAC domain (Arabidopsis thaliana, UniProt Q39013 7-158); conditions: protein: recombinant; tags: GST; chain copies: 2; dsDNA, one strand shown
# T3 sequence: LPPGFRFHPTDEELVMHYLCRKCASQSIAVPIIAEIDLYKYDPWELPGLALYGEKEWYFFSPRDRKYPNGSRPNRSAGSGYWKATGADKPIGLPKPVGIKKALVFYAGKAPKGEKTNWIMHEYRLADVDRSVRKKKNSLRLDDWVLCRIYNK
# Summary of the method: as §1
# [1] = molecular target: T4, GST-ANAC092(1-285) full length (Arabidopsis thaliana, UniProt Q9FKA0 1-285); conditions: protein: recombinant; tags: GST; chain copies: 2; dsDNA, one strand shown
# T4 sequence: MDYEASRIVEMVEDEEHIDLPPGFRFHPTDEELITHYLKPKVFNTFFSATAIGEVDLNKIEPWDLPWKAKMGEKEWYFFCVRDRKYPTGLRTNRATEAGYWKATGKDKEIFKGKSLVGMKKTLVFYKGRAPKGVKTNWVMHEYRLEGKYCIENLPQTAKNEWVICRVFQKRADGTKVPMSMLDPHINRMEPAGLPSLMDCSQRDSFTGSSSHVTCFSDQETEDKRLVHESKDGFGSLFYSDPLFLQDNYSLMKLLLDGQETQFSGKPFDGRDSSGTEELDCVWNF
# Summary of the method: as §1
# GST-NST2(1-184) = molecular target: T5, GST-NST2(1-184) (Arabidopsis thaliana, UniProt Q9M274 1-184); conditions: protein: recombinant; tags: GST; chain copies: 2; dsDNA, one strand shown
# T5 sequence: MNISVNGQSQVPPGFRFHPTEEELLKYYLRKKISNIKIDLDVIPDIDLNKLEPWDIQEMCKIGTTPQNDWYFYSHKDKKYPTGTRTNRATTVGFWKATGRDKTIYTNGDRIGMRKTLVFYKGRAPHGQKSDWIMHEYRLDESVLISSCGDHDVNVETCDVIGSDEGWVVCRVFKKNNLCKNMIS
# Summary of the method: as §1
# GST-NTL8 NAC domain = molecular target: T6, GST-NTL8 NAC domain (Arabidopsis thaliana, UniProt Q9XIN7 14-156); conditions: protein: recombinant; tags: GST; chain copies: 2; dsDNA, one strand shown
# T6 sequence: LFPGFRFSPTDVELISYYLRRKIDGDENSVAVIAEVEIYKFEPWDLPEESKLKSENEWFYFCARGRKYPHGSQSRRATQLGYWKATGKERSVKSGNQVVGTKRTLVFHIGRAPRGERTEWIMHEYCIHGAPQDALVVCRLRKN
# Summary of the method: as §1
# GST-SND1(1-203) = molecular target: T7, GST-SND1(1-203) (Arabidopsis thaliana, UniProt Q9LPI7 1-203); conditions: protein: recombinant; tags: GST; chain copies: 2; dsDNA, one strand shown
# T7 sequence: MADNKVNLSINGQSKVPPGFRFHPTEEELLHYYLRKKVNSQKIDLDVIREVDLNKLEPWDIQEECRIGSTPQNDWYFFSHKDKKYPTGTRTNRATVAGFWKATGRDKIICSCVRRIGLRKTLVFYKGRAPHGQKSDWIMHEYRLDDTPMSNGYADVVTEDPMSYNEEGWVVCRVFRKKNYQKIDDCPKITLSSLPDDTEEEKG
# Summary of the method: as §1
# GST-VND7 NAC domain = molecular target: T8, GST-VND7 NAC domain (Arabidopsis thaliana, UniProt Q9C8W9 9-158); conditions: protein: recombinant; tags: GST; chain copies: 2; dsDNA, one strand shown
# T8 sequence: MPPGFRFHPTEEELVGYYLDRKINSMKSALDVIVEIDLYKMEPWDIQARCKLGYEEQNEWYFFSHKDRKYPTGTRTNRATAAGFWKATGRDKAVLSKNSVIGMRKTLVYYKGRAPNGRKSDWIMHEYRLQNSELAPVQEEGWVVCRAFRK
# Summary of the method: as §1
# GST-ANAC019 NAC domain = molecular target: T9, GST-ANAC019 NAC domain (Arabidopsis thaliana, UniProt Q9C932 14-162); conditions: protein: recombinant; tags: GST; chain copies: 2; dsDNA, one strand shown
# T9 sequence: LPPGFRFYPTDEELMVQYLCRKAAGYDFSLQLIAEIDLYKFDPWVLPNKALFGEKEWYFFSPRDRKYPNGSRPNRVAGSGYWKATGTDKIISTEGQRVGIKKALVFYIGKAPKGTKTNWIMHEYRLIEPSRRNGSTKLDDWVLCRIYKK
# Summary of the method: as §1
# GST-NAP(1-166) = molecular target: T10, GST-NAP(1-166) (Arabidopsis thaliana, UniProt O49255 1-166); conditions: protein: recombinant; tags: GST; chain copies: 2; dsDNA, one strand shown
# T10 sequence: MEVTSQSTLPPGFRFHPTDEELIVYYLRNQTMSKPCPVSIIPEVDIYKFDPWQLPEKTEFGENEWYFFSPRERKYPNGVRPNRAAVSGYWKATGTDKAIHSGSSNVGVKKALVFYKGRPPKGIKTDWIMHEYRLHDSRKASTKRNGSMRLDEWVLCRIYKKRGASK
# Summary of the method: as §1
# GST-WRKY1(266-371) = GST-WRKY1(266-371) (Arabidopsis thaliana, UniProt Q9SI37 266-371); conditions: protein: recombinant; tags: GST; dsDNA, one strand shown
# Chain of GST-WRKY1(266-371) (Q9SI37 266-371): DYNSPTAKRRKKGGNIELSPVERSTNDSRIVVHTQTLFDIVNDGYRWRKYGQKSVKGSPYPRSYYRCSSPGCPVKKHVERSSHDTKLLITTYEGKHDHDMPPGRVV
# Summary of the method: as §1
sequence,measurement,setting,value
GAGGGTAA,binding signal,GST-ANAC092(1-176),0.0757 E-score
same,binding signal,GST-NTL6(1-168),0.17 E-score
same,binding signal,GST-ANAC055(1-171),0.0669 E-score
same,binding signal,GST-ATAF1 NAC domain,0.123 E-score
same,binding signal,[1],0.109 E-score
same,binding signal,GST-NST2(1-184),0.173 E-score
same,binding signal,GST-NTL8 NAC domain,0.474 E-score
same,binding signal,GST-SND1(1-203),0.108 E-score
same,binding signal,GST-VND7 NAC domain,0.079 E-score
CCCCGCCC,binding signal,GST-ANAC092(1-176),0.325 E-score
same,binding signal,GST-NTL6(1-168),0.319 E-score
same,binding signal,GST-ANAC019 NAC domain,0.329 E-score
same,binding signal,GST-ANAC055(1-171),0.178 E-score
same,binding signal,GST-ATAF1 NAC domain,0.262 E-score
same,binding signal,[1],0.343 E-score
same,binding signal,GST-NAP(1-166),0.0894 E-score
same,binding signal,GST-NST2(1-184),0.297 E-score
same,binding signal,GST-NTL8 NAC domain,0.372 E-score
same,binding signal,GST-SND1(1-203),0.378 E-score
same,binding signal,GST-VND7 NAC domain,0.273 E-score
GAAGAAAC,binding signal,GST-ANAC092(1-176),0.203 E-score
same,binding signal,GST-NTL6(1-168),0.295 E-score
same,binding signal,GST-ANAC019 NAC domain,0.123 E-score
same,binding signal,GST-ANAC055(1-171),0.168 E-score
same,binding signal,GST-ATAF1 NAC domain,0.194 E-score
same,binding signal,[1],0.0911 E-score
same,binding signal,GST-NST2(1-184),0.197 E-score
same,binding signal,GST-NTL8 NAC domain,0.423 E-score
same,binding signal,GST-SND1(1-203),0.126 E-score
same,binding signal,GST-VND7 NAC domain,0.0868 E-score
ACGCCATG,binding signal,GST-ANAC092(1-176),0.336 E-score
same,binding signal,[1],0.404 E-score
same,binding signal,GST-NAP(1-166),0.154 E-score
same,binding signal,GST-NST2(1-184),0.128 E-score
same,binding signal,GST-SND1(1-203),0.222 E-score
same,binding signal,GST-VND7 NAC domain,0.0848 E-score
AGGGGAAA,binding signal,GST-ANAC092(1-176),0.191 E-score
same,binding signal,GST-NTL6(1-168),0.14 E-score
same,binding signal,GST-ANAC019 NAC domain,0.112 E-score
same,binding signal,[1],0.0577 E-score
same,binding signal,GST-NAP(1-166),0.101 E-score
same,binding signal,GST-NTL8 NAC domain,0.412 E-score
same,binding signal,GST-SND1(1-203),0.0998 E-score
same,binding signal,GST-VND7 NAC domain,0.132 E-score
CGTTGACA,binding signal,GST-SND1(1-203),0.0727 E-score
same,binding signal,GST-WRKY1(266-371),0.464 E-score
CACGCTAA,binding signal,GST-ANAC092(1-176),0.453 E-score
same,binding signal,GST-NTL6(1-168),0.0834 E-score
same,binding signal,GST-ANAC019 NAC domain,0.226 E-score
same,binding signal,[1],0.471 E-score
same,binding signal,GST-NST2(1-184),0.224 E-score
same,binding signal,GST-SND1(1-203),0.415 E-score
same,binding signal,GST-VND7 NAC domain,0.112 E-score
CCACGCCA,binding signal,GST-ANAC092(1-176),0.372 E-score
same,binding signal,GST-ANAC019 NAC domain,0.0852 E-score
same,binding signal,GST-ANAC055(1-171),0.0687 E-score
same,binding signal,GST-ATAF1 NAC domain,0.145 E-score
same,binding signal,[1],0.415 E-score
same,binding signal,GST-NAP(1-166),0.0773 E-score
same,binding signal,GST-NST2(1-184),0.0528 E-score
same,binding signal,GST-SND1(1-203),0.141 E-score
same,binding signal,GST-VND7 NAC domain,0.102 E-score
AAGTCAGT,binding signal,GST-SND1(1-203),0.0862 E-score
same,binding signal,GST-WRKY1(266-371),0.411 E-score
